Assay outcomes: PubChem BioAssay, Johns Hopkins Ion Channel Center
In the library only some 1.6% were active in any assay of this set; here they are far more common.
KCNQ2 inh: rat KCNQ2 potassium channel inhibitors, primary screen, cell-based, CHO-K1, FluxOR thallium flux, B-score. Potassium voltage-gated channel subfamily KQT member 2 (Rattus norvegicus), O88943. 20 min; active compounds read low. B-score at 10 µM. hit rate 1.1% among 310,000. AID 2156, 2009;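 active = fluorescence ratio B-score at most minus 3 library SDs, with starting brightness B-score within 2 library SDs, cut at about -5.5 in these data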
KCNQ2 pot: potentiators of rat KCNQ2 potassium channel; B-score at 10 µM; hit rate 0.54% among 310,000; CHO-K1 KCNQ2, FluxOR thallium flux fluorescence; active compounds read high;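 active = fluorescence ratio B-score at least 3 SD of library B-scores, with initial fluorescence B-score within 3 of them, cut at about 5.3 in these data; same plate scores as AID 2156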;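 note: B-score of peak minus minimum over baseline fluorescence ratio after K+ and Tl+ stimulus; positive B-score means potentiation of KCNQ2 with more thallium influx and brighter signal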
Kir21 confirm: mouse Kir2.1 channel blockers, retest, confirmation, cell-based, FluxOR thallium flux, duplicate; shares compounds with KCNQ2 pot; Kir2.1-expressing cells, FluxOR thallium flux fluorescence; active compounds read low; Tl flux remaining, % of negative control (active compounds read low), % at 10 µM; hit rate 41% among 2,300; AID 2032, 2009;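 active = Primary-screen hit whose thallium flux fell at least 3 control SD below untreated wells in both duplicates, with normal baseline fluorescence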;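 note: 0% = blank wells without stimulus and 100% = stimulated no-compound controls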
Target sequence (P35561 whole entry, looked up): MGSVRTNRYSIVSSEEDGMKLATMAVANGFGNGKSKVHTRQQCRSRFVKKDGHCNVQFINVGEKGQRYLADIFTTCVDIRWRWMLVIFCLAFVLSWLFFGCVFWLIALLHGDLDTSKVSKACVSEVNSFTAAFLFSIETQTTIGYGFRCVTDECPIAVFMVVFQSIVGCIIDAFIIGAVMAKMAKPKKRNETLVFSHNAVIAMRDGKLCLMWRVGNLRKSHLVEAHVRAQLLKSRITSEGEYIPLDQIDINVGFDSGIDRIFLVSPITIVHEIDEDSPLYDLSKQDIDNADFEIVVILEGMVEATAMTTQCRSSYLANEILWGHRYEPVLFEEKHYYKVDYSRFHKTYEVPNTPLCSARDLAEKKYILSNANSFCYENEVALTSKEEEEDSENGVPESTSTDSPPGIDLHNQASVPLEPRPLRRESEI
HEK293 ctr: alters thallium flux in parental HEK293 cells, Kir2.1 counter-screen; shares compounds with KCNQ2 pot; FluxOR thallium flux fluorescence; 0% = unstimulated blank wells; FluxOR signal as % of negative control (100 = no effect), % at 10 µM; hit rate 19% among 2,300; AID 2105;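 active = dye signal at least 3 control SD above or below untreated wells in both duplicates, raw fluorescence within 3, either direction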;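 note: percent is based on the flux ratio of peak minus minimum fluorescence over baseline F0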
CHO-K1 ctr: nonspecific thallium flux increase in parental CHO-K1, confirmation, counter-screen for KCNQ2 potentiator project, cell-based, FluxOR thallium flux, duplicate; AID 2282, 2010; shares compounds with KCNQ2 pot; activity increase over 3SD of controls, % at 10 µM; parental CHO-K1 cells, FluxOR thallium flux fluorescence; zero = vehicle mean+3SD, 100% = vehicle-minus-blank window; hit rate 43% among 1,200;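 active = signal rise of at least 3 SD above the untreated control mean, in both duplicate wells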;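 note: counter screen of KCNQ2 potentiator hits so any rise reflects channel-independent effects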
KCNQ1 sel pot: human KCNQ1 channel potentiation off-target, confirmation, selectivity assay for KCNQ2 potentiator project, cell-based, CHO, FluxOR thallium flux; CHO KCNQ1 stable, FluxOR thallium flux fluorescence; beyond 3SD, as % of vehicle-control signal; activation over 3SD threshold, % at 10 µM; hit rate 28% among 1,200; shares compounds with KCNQ2 pot;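 active = fluorescence ratio rise of at least 3 SD of vehicle wells above their mean, in both replicate wells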;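 note: 0% = vehicle mean plus 3 SD and 100% = vehicle minus unstimulated blank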
KCNQ2 pot confirm: rat KCNQ2 channel potentiators, confirmation, cell-based, CHO, FluxOR thallium flux, duplicate; potentiation, less the hit threshold, % at 10 µM; CHO-KCNQ2 cells, FluxOR thallium flux fluorescence; shares compounds with KCNQ2 pot; hit rate 68% among 1,200; AID 2287, 2010;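 active = fluorescence ratio rising 3 SD or more over the vehicle control mean in both replicates, plus primary screen hit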;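 note: peak minus minimum thallium fluorescence divided by baseline after K/Tl stimulus; 0% = vehicle mean plus 3 SD and 100% = vehicle minus unstimulated blank difference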
Kir2-1 sel: mouse Kir2.1 channel activation off-target, confirmation, selectivity assay for KCNQ2 potentiator project, cell-based, HEK293, FluxOR thallium flux; HEK293 Kir2.1, FluxOR thallium flux fluorescence; activity over 3SD threshold, % at 10 µM; hit rate 2% among 1,200; shares compounds with KCNQ2 pot;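 active = fluorescence ratio rise of at least 3 SD above the vehicle-control mean, seen in both replicates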;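 note: 0% = vehicle mean plus 3 SD and 100% = vehicle minus no-stimulus blank window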
KCNQ2 W236L MoA: potentiators of retigabine-insensitive KCNQ2 W236L, mechanism study for KCNQ2 potentiator project, cell-based, rat KCNQ2 W236L, CHO, automated patch clamp; hit rate 10% among 940; shares compounds with KCNQ2 pot; automated patch clamp current; current increase over 3SD of negative controls (%), active compounds read high, % at 25 µM;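 active = current increase at least 3 SD of the untreated controls above them in both duplicate recordings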
The depositor's hits bear a star.

What do the screens show for `CCNCCC(CCC(C)C)c1ccc2c(c1)OCO2` (stereo not given)?
KCNQ2 inh: inactive; KCNQ2 pot: 0.75

How did COc1ccc(C[C@H]2CN3C(=NC[C@@H]3Cc3ccc(O)cc3)N2CCNC(=O)c2ccc(C)c(Br)c2)cc1 do in these assays?
KCNQ2 inh: inactive

How did CCc1ccc(C(C)NC(=S)NC2CCCCC2)cc1 (stereo not given) do in these assays?
KCNQ2 inh: inactive; KCNQ2 pot: 20*; Kir21 confirm: inactive; HEK293 ctr: inactive; CHO-K1 ctr: 15*; KCNQ1 sel pot: 7.8*; KCNQ2 pot confirm: 72*; Kir2-1 sel: -50; KCNQ2 W236L MoA: inactive

How did COCCn1c(-c2ccco2)csc1=Nc1cccnc1 do in these assays?
KCNQ2 inh: inactive

Results for Cc1cc(C)c(S(=O)(=O)c2cccc(Cl)c2)c(Cl)n1 ?
KCNQ2 inh: inactive

Results for Cc1csc(NC(=O)c2cc3c(s2)CCCCC3)n1 ?
KCNQ2 inh: inactive; KCNQ2 pot: 1.3

How did Cc1cc(C(=O)NC2CCCCC2C)c2ccccc2n1 (stereo not given) do in these assays?
KCNQ2 inh: inactive

What do the screens show for `O=C1[C@@H]2C(c3cccnc3)=NO[C@@H]2C(=O)N1c1ccc2ccccc2c1`?
KCNQ2 inh: inactive

How did CN(CC1COc2ccccc2O1)C(=S)Nc1ccccc1 (stereo not given) do in these assays?
KCNQ2 inh: inactive

Results for O=C(O)CCC(=O)N1CCN(c2ncccn2)CC1 ?
KCNQ2 inh: inactive

Results for N=C(CC1CC(=O)NC(=O)C1)C1=C(O)CCCC1=O ?
KCNQ2 inh: inactive

What do the screens show for `COc1ccc(/C=C(\NC(=O)c2ccc([N+](=O)[O-])cc2)C(=O)NCCCn2ccnc2)cc1`?
KCNQ2 inh: inactive

What do the screens show for `COc1ccc(C[C@H]2CN3C(=NC[C@@H]3C(C)C)N2CCNC(=O)CCC2CCCCC2)cc1`?
KCNQ2 inh: inactive; Kir21 confirm: 64%*; HEK293 ctr: inactive

How did COC(=O)c1sc(NC(=O)C2c3ccccc3Oc3ccccc32)c(C(=O)OC)c1C do in these assays?
KCNQ2 inh: inactive

Results for O=C1c2ccccc2NC(c2ccc(Br)s2)N1O (stereo not given) ?
KCNQ2 inh: inactive; KCNQ2 pot: 7.8*; Kir21 confirm: inactive; HEK293 ctr: 288%*; CHO-K1 ctr: 1.4*; KCNQ1 sel pot: 27*; KCNQ2 pot confirm: 22*; Kir2-1 sel: -38; KCNQ2 W236L MoA: inactive

What do the screens show for `COc1ccc(NC(=O)c2cc(OC)c(OC)c(OC)c2Br)cc1OC`?
KCNQ2 inh: inactive; KCNQ2 pot: 2.7

How did CN(C)C(CNC(=O)CCc1nc2cc(Cl)ccc2n(Cc2ccccc2)c1=O)c1ccccc1 (stereo not given) do in these assays?
KCNQ2 inh: inactive; Kir21 confirm: 74%*; HEK293 ctr: inactive

Results for CN(C)c1ccc(NC(=O)CCCc2ccccc2)cc1 ?
KCNQ2 inh: inactive; KCNQ2 pot: 5.5*; Kir21 confirm: inactive; HEK293 ctr: inactive; CHO-K1 ctr: 13*; KCNQ1 sel pot: -16; KCNQ2 pot confirm: -15; Kir2-1 sel: -33; KCNQ2 W236L MoA: inactive

Results for COC(=O)c1cc(S(=O)(=O)N(C)Cc2ccco2)c[nH]1 ?
KCNQ2 inh: inactive; KCNQ2 pot: 0.2

What do the screens show for `CCCCNC(=S)Nc1ccc(Oc2ccccc2)cc1`?
KCNQ2 inh: inactive

What do the screens show for `CCn1c(SC(C)C(=O)O)nc2sc3c(c2c1=O)CCC3` (stereo not given)?
KCNQ2 inh: inactive; KCNQ2 pot: 8.7*; Kir21 confirm: inactive; HEK293 ctr: 205%*; CHO-K1 ctr: 5.3*; KCNQ1 sel pot: -18; KCNQ2 pot confirm: 0.7*; Kir2-1 sel: -34; KCNQ2 W236L MoA: inactive

Results for CCCCCCC(O)(c1ccc(OC)cc1)C(CN1CCOCC1)c1ccccc1 (stereo not given) ?
KCNQ2 inh: inactive; KCNQ2 pot: 6.4*; Kir21 confirm: inactive; HEK293 ctr: inactive; CHO-K1 ctr: -24; KCNQ1 sel pot: -9; KCNQ2 pot confirm: 6.2*; Kir2-1 sel: -45; KCNQ2 W236L MoA: inactive

How did O=C(NNC(=S)NC1CCCCC1)c1cccs1 do in these assays?
KCNQ2 inh: inactive; KCNQ2 pot: 0.02

How did Cn1ncc(Cl)c1C(=O)N/N=C/c1ccccn1 do in these assays?
KCNQ2 inh: inactive

What do the screens show for `COc1ccc(CCC(C)NCCc2ccc(Cl)cc2Cl)cc1` (stereo not given)?
KCNQ2 inh: inactive; Kir21 confirm: 16%*; HEK293 ctr: inactive

Results for CCOc1ccc(NC(=S)NC(=O)c2ccco2)cc1 ?
KCNQ2 inh: inactive; KCNQ2 pot: 7.8*; Kir21 confirm: inactive; HEK293 ctr: 163%*; CHO-K1 ctr: -8; KCNQ1 sel pot: 38*; KCNQ2 pot confirm: 23*; Kir2-1 sel: -19; KCNQ2 W236L MoA: inactive

What do the screens show for `N#C/C(=N\Nc1ccc(Cl)c(Cl)c1)C(=O)C1CC1`?
KCNQ2 inh: inactive; KCNQ2 pot: 6.6*; Kir21 confirm: inactive; HEK293 ctr: inactive; CHO-K1 ctr: 13*; KCNQ1 sel pot: -11; KCNQ2 pot confirm: -1; Kir2-1 sel: -34; KCNQ2 W236L MoA: inactive

What do the screens show for `CCOC(=O)c1c(C=O)c(C)n(Cc2ccc(C)cc2)c1C`?
KCNQ2 inh: inactive

Results for CC(=O)c1c(CSc2ccccc2)oc2ccc(O)c(CN(C)C)c12 ?
KCNQ2 inh: inactive; Kir21 confirm: 38%*; HEK293 ctr: 64%*

Results for C=CCn1c(=S)sc2c(=O)[nH]cnc21 ?
KCNQ2 inh: inactive; KCNQ2 pot: 0.03

Results for O=C(c1noc2c1CCCC2)N1CCC(CO)(Cc2ccccc2Cl)CC1 ?
KCNQ2 inh: inactive
